This passage reports z-score results from PubChem BioAssay.

Structures are written as SMILES. A number with no mark means an inactive call. Activity calls are given as the source filed them.

This test in a line: forskolin-driven CRE-LacZ activity in PC12 – cell-based, CRE-LacZ reporter, forskolin-stimulated, primary screen (AID 1146).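 Note: PC12 cells with 6xCRE LacZ reporter stimulated by forskolin 10 µM; beta-galactosidase reporter signal reflecting CREB driven transcription.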 Particulars: luminescence, 4.5 h, higher = more signal, called active from +8 up or from −8 down.
On to `Cc1ccccc1C(O)C1C=CC2C(=O)N(c3ccccc3)C(=O)C2N1Nc1ccccc1F` (stereo not given), for which the z-score was -0.283. On to `COC(=O)[C@@]1(CCS(=O)(=O)c2ccccc2)N=C(c2ccc(OCCCO)cc2)O[C@H]1c1ccccc1N=[N+]=[N-]`, for which the z-score is -0.112.

With `C=C(CCCC)C(=O)CC[C@H](OC(=O)c1cccnc1)c1ccc(CO)o1`, the z-score is 0.484. Take `COCCOC(=O)N1C(=O)[C@@]2(c3cc(C#CC4(O)CCCCCC4)ccc31)[C@H](c1ccc(OCCO)cc1)N1[C@H](c3ccccc3)[C@H](c3ccccc3)OC(=O)[C@H]1[C@@H]2C(N)=O`: the z-score was 0.595.

As for `CN(C)C(=O)[C@]1(Cc2ccccc2)N=C(c2ccc(OCCCO)cc2)O[C@@H]1c1ccccc1`, the z-score is 0.14. Take `COc1ccc(C#Cc2ccc3c(c2)[C@]2(C(=O)N3)[C@H](C(=O)Nc3nc4ccccc4s3)[C@H]3C(=O)O[C@H](c4ccccc4)[C@H](c4ccccc4)N3[C@@H]2c2ccc(OCCO)cc2)cc1`: the z-score was -0.545. To `CCOC(=O)C[C@H]1[C@H](OC(=O)c2ccc(C(=O)c3ccccc3)cc2)[C@@H](NC(=O)c2ccc3ccccc3c2)c2cc(OCCCO)ccc2N1C(=O)c1ccc2ccccc2n1` belongs -0.643; to `CN(C)CCCCNC(=O)[C@H]1C[C@H]2C(=O)N[C@@H](Cc3ccccc3)C(=O)N2[C@H]1c1cccc(OCCO)c1`, -1.16; to `C=C(CC1([C@@H](NP(=O)(c2ccccc2)c2ccccc2)[C@H]2C[C@@H]2CCN(C(=O)OCC)S(=O)(=O)c2ccc(C)cc2)CC1)c1ccccc1`, 0.108. As for `C=C(CCCC)/C(=C/C[C@H](OC(C)=O)c1cccc(OCCO)c1)c1cc(C(=O)OC)ccc1OC`, the z-score is -0.834. On to `C=CCNC(=O)[C@H]1[C@@H]2C(=O)O[C@@H](c3ccccc3)[C@@H](c3ccccc3)N2[C@@H](c2ccccc2OCCO)[C@]12C(=O)N(C(=O)OCCOC)c1ccccc12`, for which the z-score was 6.34.

In the case of `O=C1OCCC/C=C\[C@H]2OC34C=CCN(Cc5ccccc5)C(=O)[C@H]3N(CCCCCO)C(=O)[C@@H]4C12` (stereo not given in full), the z-score is 0.327. Take `CC(C)(C)OC(=O)CC[C@]1(C(=O)N2CCOCC2)N=C(c2ccc(OCCCO)cc2)O[C@H]1c1ccccc1CN=[N+]=[N-]`: the z-score is -1.4.

With `CCCC=C(CCC)[C@@H](NC(=O)c1ccco1)c1ccc(C(=O)OC)cc1`, the z-score is 0.514. With `COC(=O)c1c(CC[C@@H](CO)NC(=O)N[C@@H](Cc2ccccc2)Cn2cc(-c3cncn3C)nn2)oc(C(C)=O)c1C(=O)OC`, the z-score is -0.566. Turning to `COC(=O)[C@@]1(Cc2ccc(OC)cc2)[C@H]2c3cc(C(=O)N(C)C)n(Cc4ccsc4Br)c3C[C@H]2CN1C(=O)c1ccccc1`, the z-score was 0.217.

As to `C=CCC(OC(C)=O)[C@@H]1[C@@H](N(Cc2ccc(-c3ccccc3)cc2)C(=O)c2ccc(-c3ccccc3)cc2)c2cc(OCCCO)ccc2N1C(=O)c1ccc2ccccc2n1` (stereo not given in full), the z-score is 0.705. As to `O=C1c2ccccc2[C@](Cc2ccccc2I)(C(=O)O)[C@H](c2ccc(CO)cc2)N1Cc1ccccc1`, the z-score is 0.131. With `COCC(=C=CC[C@@H](O)c1cccc(OCCO)c1)C[C@@H](O)COCc1ccccc1`, the z-score is -0.352. For the molecule `C[N+](C)(C)CCCCCCNC(=O)[C@@H]1C[C@@H]2C(=O)N[C@@H](Cc3ccccc3)C(=O)N2[C@@H]1c1ccc(O)cc1`, the z-score is -0.327. Regarding `COCCOC(=O)N1C(=O)[C@@]2(c3ccccc31)[C@H](c1ccc(OCCO)cc1)N1[C@H](c3ccccc3)[C@H](c3ccccc3)OC(=O)[C@H]1[C@@H]2C(=O)N1CCN(c2ncccn2)CC1`, the z-score is 4.01. `COCCOC(=O)N1C(=O)[C@@]2(c3cc(C#CCCO)ccc31)[C@H](c1ccccc1OCCO)N1[C@H](c3ccccc3)[C@H](c3ccccc3)OC(=O)[C@H]1[C@@H]2C(=O)N1CCc2cc(OC)c(OC)cc2C1`: the z-score is 0.385. With `C=CCC(OC(C)=O)[C@@H]1[C@@H](N(Cc2cc3ccccc3o2)C(=O)Cc2ccc(OC)cc2)c2cc(OCCCO)ccc2N1C(=O)Cc1ccc(OC)cc1` (stereo not given in full), the z-score was -0.0385.

In the case of `CC(C)C[C@H]1NC(=O)[C@@]23C(=O)N[C@@H](Cc4ccccc4)C2[C@H](C)[C@@]2(C)O[C@H]2C3/C=C/C/C=C\CNC(=O)[C@@H]2CCCN2C1=O` (stereo not given in full), the z-score was 0.865.

Consider `COCCOC(=O)N1C(=O)[C@@]2(c3cc(C#CCC(C(=O)OC)C(=O)OC)ccc31)[C@H](c1ccc(OCCO)cc1)N1[C@H](c3ccccc3)[C@H](c3ccccc3)OC(=O)[C@H]1[C@@H]2C(=O)N1CCCCCCC1`, for which the z-score was -0.553. Regarding `COCC(=C=CC[C@@H](O)c1ccc(OCCO)cc1)C[C@@H](O)COCc1ccccc1`, the z-score is -0.487.

Turning to `COC(=O)[C@@H]1N=C(c2ccc(OCCCO)cc2)O[C@@H]1c1ccccc1CN=[N+]=[N-]`, the z-score was 0.0126. Turning to `C=C(COC)C(=O)CC[C@@H](OC(C)=O)c1ccc(OCCO)cc1`, the z-score is 8.41 (active).

On to `O=C(NCCO)C1=C[C@H](Oc2ccccc2I)[C@@H](O)[C@H](NCc2ccc(F)cc2)C1`, for which the z-score was 0.925.

With `O=C1O[C@@H](c2ccccc2)[C@@H](c2ccccc2)N2[C@@H](c3ccc(OCCO)cc3)[C@]3(C(=O)Nc4ccc(C#CCCO)cc43)[C@@H](C(=O)Nc3nc4ccccc4s3)[C@H]12`, the z-score is 0.0759. For `NCCCC[C@@H]1NC(=O)[C@H]2C[C@@H](C(=O)O)[C@@H](c3cccc(OCCO)c3)N2C1=O`, the z-score is 0.963. Consider `COCCOC(=O)N1C(=O)[C@@]2(c3cc(C#CCCO)ccc31)[C@H](C(=O)N1CCc3cc(OC)c(OC)cc3C1)[C@H]1C(=O)O[C@H](c3ccccc3)[C@H](c3ccccc3)N1[C@@H]2c1ccccc1OCCO`, for which the z-score is -0.251. Regarding `COC(=O)[C@@]1(Cc2ccccc2)[C@@H]2[C@@H](CC(=O)[C@H]2CC(=O)C(=O)N(C)C)CN1C(=O)c1ccccc1`, the z-score is 0.983.

For the molecule `O=C1O[C@H](c2ccccc2)[C@H](c2ccccc2)N2[C@H]1[C@@H](C(=O)N1CCN(c3ncccn3)CC1)[C@]1(C(=O)Nc3ccccc31)[C@H]2c1ccc(O)cc1`, the z-score is -0.682.

On to `CCOC(=O)C1=CC[C@@H](c2ccccc2Cl)N(S(=O)(=O)c2ccc(C)cc2)[C@H]1c1cccc(OC)c1`, for which the z-score was 0.173.
